From PubChem BioAssay (NCI)
The panel holds about 79,000 compounds, 15% with a hit somewhere; the sample as a whole holds those more often. Active and inactive are the calls of the source. Cut-off read from the data, not from the text of the source: active = growth inhibition above about 70%; inactive = the rest.

Columns and labels:
[1] = NCI Yeast Anticancer Drug Screen. Data for the rad50 strain (AID 155);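 note: 0% = growth of vehicle-only cultures of the same strain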; conditions: S. cerevisiae rad50 strain growth inhibition; at 50.0 µM; hits give high values
Outline: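 Cells are treated with compound, grown, and their growth is then scored against vehicle-only cultures of the same repair-deficient yeast strain.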

[2] = NCI Yeast Anticancer Drug Screen. Data for the mec2-1 strain (AID 157); conditions: S. cerevisiae mec2-1 strain, at 50.0 µM, hits give high values
Outline: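 Test agents were screened against the mec2-1 yeast strain, with defined DNA repair or cell cycle alteration. Growth was scored as inhibition against vehicle-only controls.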

[3] = NCI Yeast Anticancer Drug Screen. Data for the sgs1 mgt1 strain (AID 161);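 note: 0% = growth of cultures given vehicle only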; conditions: S. cerevisiae sgs1 mgt1 strain, at 50.0 µM, hits give high values
Outline: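 Mutant yeast exposed to compound; growth scored against vehicle-only wells.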

[4] = NCI Yeast Anticancer Drug Screen. Data for the cln2 rad14 strain (AID 165);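 note: 0% = growth equal to vehicle treated cultures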; conditions: S. cerevisiae cln2 rad14 strain, at 50.0 µM, hits give high values
Outline: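 Growth of compound-exposed yeast (cln2 rad14 genotype) measured and expressed as inhibition relative to vehicle.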

[5] = NCI Yeast Anticancer Drug Screen. Data for the bub3 strain (AID 167); conditions: S. cerevisiae bub3 mutant strain, at 50.0 µM, hits give high values
Outline: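 Part of a panel of yeast mutants defective in DNA damage repair or cell cycle regulation. Each strain is grown with compound, and inhibition is calculated relative to solvent-treated cultures.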

[6] = NCI Yeast Anticancer Drug Screen. Data for the mlh1 rad18 strain (AID 175); conditions: S. cerevisiae mlh1 rad18 strain growth inhibition; at 50.0 µM; hits give high values
Outline: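 In this whole-cell yeast screen, a strain with altered DNA damage repair is challenged with compound, and its growth is measured against matched vehicle-treated controls.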

Measured: growth inhibition

CC1CCC2(CC1)N=C1CCC(C)CC1C1(CCC(C)CC1)N2 (stereo unspecified)
inactive: [1] -22.4% | [2] 0.25% | [3] -32.9% | [4] -23.1% | [5] -13.2% | [6] -11.1%

O=c1[nH]c(=O)c2ncn(-c3ccc(Cl)cc3)c2[nH]1
inactive: [1] -7.35% | [2] -20.9% | [3] 7.1% | [4] -37.5% | [5] -24.4% | [6] -8.3%

CC(=O)Nc1cc(F)c(NC(C)=O)c(F)c1
inactive: [1] -2.05% | [2] -1.95% | [3] -18.9% | [4] -15.2% | [5] -9.05% | [6] -10.3%

O=C(c1ccccc1Br)C(F)(F)F
inactive: [1] -2.6% | [2] -19.5% | [3] -18.4% | [4] -17.5% | [5] -43.9% | [6] -3.8%

CC(C)CC1NC(=S)N(c2ccccc2)C1=O (stereo unspecified)
inactive: [1] -11% | [2] -18.4% | [3] -13.7% | [4] -10.1% | [5] -8.05% | [6] -24.7%

CC(=O)OCc1cc(Cl)c(OC(C)=O)c(COC(C)=O)c1
inactive: [1] 7.75% | [2] -10.2% | [3] 8.8% | [4] 20.1% | [5] -9.05% | [6] 3.65%

C[N+](C)(C)CCC(=O)CC[N+](C)(C)C
inactive: [1] 16.2% | [2] -2.2% | [3] 0.5% | [4] -24.4% | [5] 32.6% | [6] 40.9%

O=C(O)CCC(=O)CCC(=O)c1ccc(O)c2ncccc12
inactive: [1] -6.55% | [2] 6.2% | [3] 16.8% | [4] 26.5% | [5] 16.2% | [6] 21.5%

Nc1nc(SCCc2ccccc2)c2[nH]cnc2n1
inactive: [1] -2.35% | [2] -4.35% | [3] -42.6% | [4] -16.6% | [5] -20.4% | [6] 7%

CN(C)c1ccc(/C=C/C(=O)CC(=O)/C=C/c2ccc(N(C)C)cc2)cc1
inactive: [1] 22.2% | [2] 21.3% | [3] -28.2% | [4] -27.4% | [5] -4.3% | [6] 0.8%

CCN1CC(O)c2cc(N=NC(N)=O)c(O)cc21 (stereo unspecified)
inactive: [1] -3.3% | [2] 14.9% | [3] 3.1% | [4] -8.85% | [5] 3.85% | [6] 23%

C[S+]1C=C(c2ccccc2)SC=C1c1ccccc1 (stereo unspecified)
inactive: [1] 35.2% | [2] 32.9% | [3] 59.6% | [4] 8.3% | [5] 47% | [6] 55%

O=C(NNc1ccccc1OCc1ccccc1)C(F)(F)F
inactive: [1] -0.25% | [2] -20.3% | [3] 0.35% | [4] 39.8% | [5] 27% | [6] 11.2%

COC(=O)C1C2C=CC(C2)N1[C@@H](C)c1ccccc1 (stereo partly specified)
inactive: [1] 8.55% | [2] -28.3% | [3] -40.1% | [4] -5.6% | [5] -28% | [6] -21.4%

CC(=S)N/C=C/c1c(C(=O)O)cc([N+](=O)[O-])cc1[N+](=O)[O-]
inactive: [1] -16.9% | [2] -27.7% | [3] 4.55% | [4] -12.8% | [5] -18.9% | [6] 4.7%

CC(C)CCCC(C)C1CCC2C3CCC(O)C(C)(CCCO)C3CCC12C (stereo unspecified)
inactive: [1] 2% | [2] -3.85% | [3] 11.9% | [4] 32.1% | [5] 15.3% | [6] 13.7%

Clc1c(-c2ccccc2)oc2nc3ccccc3nc12
inactive: [1] 13.9% | [2] 6.85% | [3] 13.6% | [4] 21.6% | [5] -1.55% | [6] 26.2%

Cc1ccc(S(=O)(=O)CN2CCC(=O)c3ccccc32)cc1
inactive: [1] 20.4% | [2] 12.6% | [3] -6.4% | [4] 11.4% | [5] 15.4% | [6] 0.25%

COc1cc2c(cc1OC)C(=O)/C(=C/c1ccc(O)cc1)CC2
inactive: [1] 36.5% | [2] -8.9% | [3] 43.5% | [4] 24.9% | [5] 23.2% | [6] 22.4%

NC1=NCCN1
inactive: [1] 31.9% | [2] 11.3% | [3] 3.5% | [4] -1.85% | [5] 16.8% | [6] 24.3%

Cc1nc(Cl)c2cnccn12
inactive: [1] -4.2% | [2] -1.85% | [3] 7.8% | [4] -37.5% | [5] -1.25% | [6] 0.2%

COc1ccc(Nc2ccnc(N)n2)cc1
inactive: [1] 5.15% | [2] -27.4% | [3] 1.25% | [4] -0.35% | [5] 14.2% | [6] -13.2%

O=C(COCC(=O)N/N=C/c1c(O)ccc2ccccc12)N/N=C/c1c(O)ccc2ccccc12
inactive: [1] -2% | [2] -13% | [3] -5.25% | [4] -8.25% | [5] -1% | [6] 6.9%

NC(Cc1cccc([N+](=O)[O-])c1)C(=O)O (stereo unspecified)
inactive: [1] -57.8% | [2] -29.5% | [3] -35.2% | [4] -48.3% | [5] 13.3% | [6] -3.8%

CCOC(=O)c1ccc(CSc2ccccc2C(=O)OCC)cc1
inactive: [1] -10.3% | [2] -13.1% | [3] 9.95% | [4] -60.1% | [5] -17.1% | [6] -43.2%

CCc1ccc(O)c(CN2CCN(Cc3cc(CC)ccc3O)CC2)c1
inactive: [1] -2.85% | [2] -15.7% | [3] 20.5% | [4] -18.4% | [5] -4.8% | [6] 17.1%

O=C(O)CCCC/C=C/CCCCCCC1C=CCC1 (stereo unspecified)
inactive: [1] -23.4% | [2] -35.9% | [3] 9.8% | [4] 0.7% | [5] -3.65% | [6] 1.65%

NC(=O)CCN(CCC(N)=O)CCC(N)=O
inactive: [1] -9.25% | [2] 7.1% | [3] -3.3% | [4] -24.9% | [5] -4.15% | [6] -12.9%

CCC(c1ccc(Cl)cc1)N(CC)c1ccccn1 (stereo unspecified)
inactive: [1] 7% | [2] -0.4% | [3] 16.6% | [4] -52.4% | [5] 3.5% | [6] -30.2%

CC(C)CC1=C(O)c2ccccc2C(=O)C1=O
inactive: [1] 11% | [2] -9.7% | [3] -1.45% | [4] -1.6% | [5] 10.4% | [6] -2.4%

CN=C(NC#N)NCCSCc1nc[nH]c1C
inactive: [1] 20.3% | [2] 16.8% | [3] -17.5% | [4] -5.2% | [5] -16.6% | [6] -29.2%

CCOC(=O)c1cc(N)c(C(=O)OCC)cc1N
inactive: [1] 4.15% | [2] -16.5% | [3] -1.3% | [4] 3.6% | [5] 8.65% | [6] 10.3%

CC(=O)OCC1(C)NC(=O)c2ccccc2O1 (stereo unspecified)
inactive: [1] 8.2% | [2] 20.2% | [3] 6.9% | [4] 8.15% | [5] 9.7% | [6] 22.4%

COc1cc(OC)c2nccc(NCCCN(C)C)c2c1[N+](=O)[O-]
inactive: [1] 4.75% | [2] -22.4% | [3] 5.75% | [4] 21.6% | [5] -3.4% | [6] 4.75%

Clc1ccc(CSc2cnnc(Cl)c2SCc2ccc(Cl)cc2)cc1
inactive: [1] 8.1% | [2] -4.5% | [3] 8.2% | [4] 22.8% | [5] -2.15% | [6] 3.05%

CC(C)c1cccc(C(C)C)c1NC(=O)Nc1cccc(C(F)(F)F)c1
inactive: [1] -5.4% | [2] -11.1% | [3] 1.45% | [4] 8.3% | [5] 10.2% | [6] 3.85%

CCN(CC)CC(C)(C)C(=O)/C=C/c1ccc(OC)cc1
inactive: [1] -3.7% | [2] -8.2% | [3] 7.35% | [4] -5.5% | [5] 0.05% | [6] -7.3%

CC(=O)OCC1OC(n2c3c(c(-c4ccc(Cl)cc4)c(C#N)c2=S)C(=O)CC(C)(C)C3)C(OC(C)=O)C(OC(C)=O)C1OC(C)=O (stereo unspecified)
inactive: [1] 16.1% | [2] -10.9% | [3] 12.6% | [4] -5.25% | [5] 23.4% | [6] -37.5%

NS(=O)(=O)N1CN(S(N)(=O)=O)CN(S(N)(=O)=O)C1
inactive: [1] -3.4% | [2] 4.1% | [3] 2.65% | [4] -18.6% | [5] 9.75% | [6] 13.4%

O=S(=O)(Nc1cc(Cl)c(NS(=O)(=O)c2ccccc2)c(S(=O)(=O)c2ccccc2)c1Cl)c1ccccc1
inactive: [1] 58.2% | [2] 62.4% | [5] 65.3% | [6] 65%
active: [3] 73.5% | [4] 71.8%

Cc1ccc(/C=N/NC(=O)Cc2cccc3ccccc23)cc1
inactive: [1] -1.75% | [2] 13.4% | [3] 32.9% | [4] -10.9% | [5] 17.1% | [6] 21.1%
